Only some compounds are listed: those with a hit (about 7.9% of all), similar ones and a draw of the others.
HT1080NT lethal: kills 2HG-producing HT-1080-NT fibrosarcoma cells | HT-1080-NT fibrosarcoma viability, CellTiter-Glo ATP luminescence, 48 h | Potency, µM (top dose mostly 46.1 µM), inactives show at the highest dose activity, negative = less viability, most hits filed as cytotoxic | 360,000 tested, 1.6% active | AID 686970;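 also: NT is the 2HG producing partner of a matched IDH1 knockdown line; 0% = DMSO-treated cells and -100% = media-only wells without cells; nearly all actives have a fitted effect of over 55% in size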
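HT-1080-NT; 750 cells/well; 5% FBS RPMI; 48 h compound, 37 degrees C; CellTiter-Glo luminescence; curve fitting and curve-class assignment.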
MCF10A rerep: induces DNA re-replication in MCF 10a normal breast cells. MCF 10A DNA re-replication, Hoechst nuclear intensity, 48 h. Potency, µM (highest dose often 46.1 µM), without a hit: at the top dose activity, positive = re-replication, usual class: activators. 350,000 tested, 2.9% active. AID 624296; also: % of control where 0% means no effect; nearly all actives have a fitted effect of over 50% in size
KB-3-1 tox: KB-3-1 parental cell cytotoxicity; KB-3-1 viability, CellTiter-Glo ATP luminescence, 72 h; Potency, µM (highest dose often 46.1 µM), most hits filed as cytotoxic; 400,000 tested, 1.4% active; AID 1347075; also: % is scaled to controls: 0 for no effect and ±100 for the full control effect; nearly all actives have a fitted effect of over 60% in size
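Cytotoxicity measured as CellTiter-Glo luminescence after 72 h at 37 C. Compound titrations were pinned onto drug-naive KB-3-1 parental adenocarcinoma cells grown in DMEM with 10% FBS, and normalized data fitted to concentration-response curves.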
HT1080 IDH1KD tx: kills HT-1080 cells with IDH1 knockdown | HT-1080 IDH1 knockdown viability, ATP luminescence, 48 h | AID 686971 | 360,000 tested, 2% active | Potency, µM (highest dose often 46.1 µM), without a hit: at the highest dose activity, negative = toxicity, usual class: cytotoxic;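 also: 0% = DMSO wells and -100% = cell-free medium wells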
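After a 2 h attachment period, IDH1KD HT-1080 cells took pin-transferred compound for 48 h at 37 °C; ATP-based luminescence after 10 min room-temperature reagent incubation reported viability.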
SW480 rerep: induces DNA re-replication in SW480 colon adenocarcinoma cells; SW480 DNA re-replication, Hoechst DNA content imaging, 48 h; 340,000 tested, 1.8% active; Potency, µM (doses to about 46.1 µM), without a hit: at the top dose re-replication activation, usual class: activators; also: % of control where 0% means no effect; nearly all actives have a fitted effect of over 55% in size
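Quantitative HTS format with DMSO vehicle controls; 48 hr drug incubation at 37 C, then 40 min Hoechst staining and scanning imager measurement at 405 nm excitation.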
KB-V1 MDR tox: KB-V1 MDR subline cytotoxicity; AID 1347076; Potency, µM (series often up to 46.1 µM), usual class: cytotoxic; KB-V1 MDR cells viability, CellTiter-Glo, 72 h; 400,000 tested, 3.4% active; also: % is scaled to controls: 0 for no effect and ±100 for the full control effect; nearly all actives have a fitted effect of over 60% in size
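Potencies derive from concentration-effect curves fitted to normalized luminescence (CellTiter-Glo) of KB-V1 cells treated for 72 h at 37 degrees C in phenol-red-free DMEM containing 10% FBS.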
An asterisk follows results filed as active; i = inactive; ? = inconclusive; . = no result shown; [ ] = another dose, or the depositor's remark. Calls follow the shape of the dose curve; as a rule, active = well fitted curve in the direction sought with a large enough effect; inconclusive = small, poorly fitted or top-dose-only effect, or another doubt; inactive = no such curve, though single readings can be large; an effect the other way counts as inactive or inconclusive. Potency is read from the fitted curve at half-maximal effect.

SMILES	HT1080NT lethal	MCF10A rerep	KB-3-1 tox	HT1080 IDH1KD tx	SW480 rerep	KB-V1 MDR tox
CC(Sc1nnnn1C)C(=O)NC1CCCc2ccccc21 (configuration not stated)	14%	0%	i	12%	-9%	i
CCN(CC)CCNC(=O)c1ccc(NC(=O)Cc2ccc(OC)c(S(=O)(=O)N3CCOCC3)c2)cc1	0%	-8%	i	5%	-5%	i
COc1ccc(C2=Nn3c(nnc3-c3ccccc3Cl)SC2)cc1OC1CCOC1 (configuration not stated)	.	?	13µM*	.	?	?
COc1ccc(-n2cnc3sc4c(c3c2=O)CCCC4)cc1	1%	10%	i	-17%	?	16µM*
CCOC(=O)c1sc2ncnc(NCC(c3cccs3)N(C)C)c2c1C (configuration not stated)	-20%	28%	i	-13%	4%	21µM*
COc1cccc(C(C(=O)NCc2ccccc2)N2CCN(c3cccc(C)c3C)CC2)c1OC (configuration not stated)	?	.	?	?	.	16µM*
COc1ccc(CN2CCN(c3ccccn3)CC2)cc1OCc1ccccc1	0%	?	i	?	6%	9.2µM*
CCn1c(C)nnc1SCC(=O)Nc1ccc(C(C)=O)cc1	4%	1%	i	-1%	-4%	i
O=C(Nc1cccc(Cl)c1)OCCN1CCN(Cc2ccccc2)CCC1=O	3%	-8%	i	1%	2%	?
CN1c2ccccc2N(C)C1(C)c1ccccc1	?	?	i	?	5.8µM*	i
O=S1c2ccccc2Nc2ccccc21	8%	1%	i	11%	-5%	i
COc1ccc(CNC(=O)C2Cc3c(-c4cccc(C(C)=O)c4)ccnc3O2)cc1OC (configuration not stated)	-28%	.	?	?	.	i
O=c1c(Cl)c(Cl)cnn1-c1ccccc1	4.1µM*	3.7µM*	18µM*	4.6µM*	4.1µM*	i
CC(C)(C)C(=O)Oc1ccc2cc(-c3ccc4ccccc4n3)c(=O)oc2c1	-2%	6.5µM*	i	-7%	23µM*	i
O=C(NCC1CCCN(Cc2cccc(C(F)(F)F)c2)C1)c1ccc(F)cc1 (configuration not stated)	-1%	6%	i	3%	?	i
CN(C)CCCN(C(=O)c1cc2cc([N+](=O)[O-])ccc2s1)c1nc2cc3c(cc2s1)OCCO3	?	?	?	?	10µM*	18µM*
N=c1c(C(=O)NCc2ccccc2)cc2c(=O)n3ccccc3nc2n1CCCN1CCOCC1	-4%	3.7µM*	?	-14%	9.2µM*	i
CN(Cc1ccccc1)S(=O)(=O)c1cccc2nsnc12	3%	?	i	10%	-2%	i
O=C(Nc1ccc2c(c1)CCC2)c1cnn2c1NC(c1ccco1)CC2C(F)(F)F (configuration not stated)	?	?	i	23µM*	25%	i
Cc1ccc(CCNC(=O)C2CCN(S(=O)(=O)N3CCOCC3)CC2)cc1	9%	-8%	i	9%	-4%	i
CC(C)C1C(=O)N(Cc2cn(CCC3OCCCO3)nn2)CCS(=O)(=O)N1Cc1ccc(-c2ccncc2)cc1 (configuration not stated)	-2%	.	16µM*	-6%	.	i
COc1cc(/C=N/NC(=O)c2nc(-c3ccccc3)n(-c3ccccc3)n2)ccc1O	-4%	-2%	i	7%	-12%	i
O=c1c2ccccc2nc(/C=C/c2cccc([N+](=O)[O-])c2)n1CCCO	-22%	23%	i	?	12%[9.22 µM]	i
Cc1ccc(C(=O)Nc2ccc3c(c2)OCO3)cc1NC(=O)c1ccco1	-21%	-4%	i	-3%	i[1.84 µM]	i
Cn1nc(C(=O)NNC(=O)COc2ccccc2)c2ccccc2c1=O	0%	5%	i	10%	0%	i
SMILES	HT1080NT lethal	MCF10A rerep	KB-3-1 tox	HT1080 IDH1KD tx	SW480 rerep	KB-V1 MDR tox
CCc1ccc2c(c1)NC(=O)C2(C)Cc1ccc(F)cc1 (configuration not stated)	?	.	i	?	.	?
CCOC(=O)C1=C(Cc2ccc(OC)cc2)C(=O)c2ccccc2C1=O	10µM*	9%	i	7.9µM*	6.5µM*	i
Cc1ccc2nc(N3CCN(CCO)CC3)nc(-c3ccccc3)c2c1	-29%	3.7µM*	i	-23%	12µM*	i
Nn1c(Cc2cccc3ccccc23)nnc1SCc1ccccc1	6%	?	i	3%	13%	16µM*
O=C(COC(=O)CSc1ccc(F)cc1)NCc1ccco1	2%[9.24 µM]	-1%	?	-3%	11%	?
O=C(N/N=C/c1ccc(Cl)cc1)c1ccc2c(c1)OCO2	?	17%	i	?	?	i
Cc1ccc(NC(=O)Cn2c(=O)oc3cc(S(=O)(=O)N4CCC(C)CC4)ccc32)cc1Cl	.	.	i	.	.	i
Cc1cc(S(=O)(=O)N2CCc3ccccc3C2)ccc1F	-1%	1%	i	-23%	2%	i
Cc1cc(C)n(-c2nc3ccccc3nc2N2CCCC2)n1	14%	0%	i	0%	-10%	13µM*
COc1ccc(OC)c(C2C(C#N)=C(N)Oc3cc(N)ccc32)c1 (configuration not stated)	-3%	-180%[0.0737 µM]	?	3%	?	?
Cc1[nH]c2ccccc2c1C(c1ccccn1)N1CCC(C)CC1 (configuration not stated)	3%	19%	18µM*	8%	15%	?
CC(C)C(=O)Nc1cccc(S(=O)(=O)c2cccc(NC(=O)C(C)C)c2)c1	-5%	?	i	-4%	2%	i
COc1cc2c(C#N)c(N3CCCCC3)nc(N)c2c(N)n1	?	?	?	?	-3%	8.2µM*
Cc1ccc(S(=O)(=O)Nc2cc3c(cc2NCc2ccccc2)n(C)c(=O)n3C)cc1	.	.	i	.	.	i
CCOC(=O)c1[nH]c(C)c(C(=O)OCC(=O)NCc2ccc(OC)cc2)c1C	8%	-1%	i	5%	-12%	?
Cc1ccccc1OCCN1C(=O)NC2(CCc3ccccc32)C1=O (configuration not stated)	-17%	-1%	i	-12%	1%	23µM*
